This is an account of results in PubChem BioAssay (NCATS).

Assay [1] deals with Cytochrome P450 2C9 (Homo sapiens) (UniProt P11712). As to the kind of experiment: qHTS Assay for Inhibitors and Substrates of Cytochrome P450 2C9 (AID 883). Note: nearly all actives have a fitted effect of over 60% in size. Note: potency is the fitted concentration of half-maximal effect. In short, it runs like this: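 Signal: luciferase luminescence reporting luciferin produced by CYP2C9. Conditions: 10nM enzyme, Luciferin-H 100uM at KM, 25mM KPO4, 37C, 60 min NADPH-driven reaction. Reference: 57uM sulphaphenazole as 100% inhibition.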
(qHTS replaces the single test concentration by a dilution series.)

Assay [2] addresses Cytochrome P450 2D6 (Homo sapiens) (UniProt P10635). The experiment in a line: qHTS Assay for Inhibitors and Substrates of Cytochrome P450 2D6 (AID 891).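 Note: luciferin methyl ether substrate demethylated by CYP2D6 with NADPH regeneration; % is set by controls: 0 for no effect and ±100 for the full control effect; nearly all actives have a fitted effect of over 60% in size.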 Summed up:
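Human CYP2D6 (5 nM) with 30 uM Luciferin-ME EGE (at Km) in 100 mM KPO4, compound preincubated 10 min, then NADPH regeneration system for 60 min at room temperature. Luciferin read by luminescence; normalized to 1.43 uM quinidine.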

Assay [3] concerns the target Cytochrome P450 2C19 (Homo sapiens) (UniProt P33261). The experiment in a line: qHTS Assay for Inhibitors and Substrates of Cytochrome P450 2C19 (AID 899). Note: nearly all actives have a fitted effect of over 60% in size. Note: potency is the fitted concentration of half-maximal effect. In short, it runs like this:
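Signal comes from luciferase acting on luciferin released by CYP2C19-mediated hydroxylation of Luciferin-H EGE, 10uM (KM). Assay mix: 5nM enzyme, 50mM KPO4; 60 min at 37C with NADPH regeneration. Data normalized against 57uM ketoconazole.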

Assay [4] has as its target Cytochrome P450 3A4 (Homo sapiens) (UniProt P08684). The experiment in a line: qHTS Assay for Activators of Cytochrome P450 3A4 (AID 885). Note: nearly all actives have a fitted effect of over 65% in size. Summed up:
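Steps: enzyme/substrate mix dispensed; compound added, 10 min RT; NADPH regeneration solution added, 60 min RT; luciferin detection buffer stops reaction; 20 min later luminescence measured.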

Assay [5] can be described thus: qHTS Assay for Identification of Small Molecule Agonists for Hypoxia Response Element Signaling Pathway (AID 914; active = well fitted activation curve with a large enough effect in the signal ratio, with a control signal flat, not every such curve was filed as active; the % refers to the signal ratio; note: % of control where 0% means no effect). The following applies: ME-180 (cervical carcinoma) HRE-bla reporter, beta-lactamase ratio, CoCl2, 17 h; active compounds read high. Summed up:
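Cells were plated overnight, pin-dosed with compound in a titration series, co-stimulated with EC50 CoCl2 and incubated 17 hours at 37 degrees Celsius. CCF4 substrate was then loaded, and AC50 values came from the 460nm/530nm ratio.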

The structures appear in SMILES notation. Several values for one entry are separate records, joined by “and”; a condition that tells them apart may be missing. Identical values can stand only once. Records with an inconclusive call do not appear. Activity calls are given as the source filed them. Unless noted, calls come from the whole dose curve; as a rule, active = well fitted curve in the direction sought with a large enough effect; inconclusive = small, poorly fitted or top-dose-only effect, or another doubt; inactive = no such curve, though single readings can be large; an effect the other way counts as inactive or inconclusive.

Chain of Cytochrome P450 2D6 (Homo sapiens) (P10635 whole entry, looked up): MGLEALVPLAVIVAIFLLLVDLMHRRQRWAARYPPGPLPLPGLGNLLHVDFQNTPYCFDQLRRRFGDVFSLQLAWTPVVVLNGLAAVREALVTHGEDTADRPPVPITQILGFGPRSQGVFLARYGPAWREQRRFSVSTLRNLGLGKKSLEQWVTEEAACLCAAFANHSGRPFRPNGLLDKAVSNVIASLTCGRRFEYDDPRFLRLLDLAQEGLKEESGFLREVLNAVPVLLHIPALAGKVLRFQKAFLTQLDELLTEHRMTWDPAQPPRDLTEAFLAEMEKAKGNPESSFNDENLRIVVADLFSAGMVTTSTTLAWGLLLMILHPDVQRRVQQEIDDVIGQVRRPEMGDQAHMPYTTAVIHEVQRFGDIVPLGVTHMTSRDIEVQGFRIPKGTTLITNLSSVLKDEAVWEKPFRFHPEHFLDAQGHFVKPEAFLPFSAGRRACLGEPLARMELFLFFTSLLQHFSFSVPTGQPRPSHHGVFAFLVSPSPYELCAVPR
Chain of Cytochrome P450 2C9 (Homo sapiens) (P11712 whole entry, looked up): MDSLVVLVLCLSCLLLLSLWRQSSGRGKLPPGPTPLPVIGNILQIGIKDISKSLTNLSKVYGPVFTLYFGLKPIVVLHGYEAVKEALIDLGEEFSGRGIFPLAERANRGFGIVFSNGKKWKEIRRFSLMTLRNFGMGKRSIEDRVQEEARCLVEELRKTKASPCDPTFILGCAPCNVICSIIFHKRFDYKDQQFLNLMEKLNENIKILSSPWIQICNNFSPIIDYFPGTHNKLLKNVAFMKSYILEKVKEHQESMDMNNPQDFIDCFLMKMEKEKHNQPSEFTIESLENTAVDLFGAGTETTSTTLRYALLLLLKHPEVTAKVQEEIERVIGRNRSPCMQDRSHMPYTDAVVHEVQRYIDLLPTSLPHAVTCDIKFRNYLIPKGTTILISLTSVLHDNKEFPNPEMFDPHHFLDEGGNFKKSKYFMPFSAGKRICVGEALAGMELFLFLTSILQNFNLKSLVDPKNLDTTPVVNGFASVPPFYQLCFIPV
Chain of Cytochrome P450 3A4 (Homo sapiens) (P08684 whole entry, looked up): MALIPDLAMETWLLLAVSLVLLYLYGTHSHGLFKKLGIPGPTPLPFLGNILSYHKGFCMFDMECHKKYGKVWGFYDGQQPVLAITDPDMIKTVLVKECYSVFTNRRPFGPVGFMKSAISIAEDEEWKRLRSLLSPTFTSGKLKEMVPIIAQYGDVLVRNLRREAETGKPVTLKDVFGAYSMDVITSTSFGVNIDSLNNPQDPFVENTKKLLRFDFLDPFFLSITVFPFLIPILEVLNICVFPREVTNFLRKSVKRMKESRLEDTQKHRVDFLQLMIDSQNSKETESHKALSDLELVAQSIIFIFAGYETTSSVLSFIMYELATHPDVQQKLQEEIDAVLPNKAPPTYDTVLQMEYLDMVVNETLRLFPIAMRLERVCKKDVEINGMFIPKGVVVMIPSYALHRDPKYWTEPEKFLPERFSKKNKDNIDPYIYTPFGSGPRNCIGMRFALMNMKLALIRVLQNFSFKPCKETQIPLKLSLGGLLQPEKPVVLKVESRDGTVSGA
Chain of Cytochrome P450 2C19 (Homo sapiens) (P33261 whole entry, looked up): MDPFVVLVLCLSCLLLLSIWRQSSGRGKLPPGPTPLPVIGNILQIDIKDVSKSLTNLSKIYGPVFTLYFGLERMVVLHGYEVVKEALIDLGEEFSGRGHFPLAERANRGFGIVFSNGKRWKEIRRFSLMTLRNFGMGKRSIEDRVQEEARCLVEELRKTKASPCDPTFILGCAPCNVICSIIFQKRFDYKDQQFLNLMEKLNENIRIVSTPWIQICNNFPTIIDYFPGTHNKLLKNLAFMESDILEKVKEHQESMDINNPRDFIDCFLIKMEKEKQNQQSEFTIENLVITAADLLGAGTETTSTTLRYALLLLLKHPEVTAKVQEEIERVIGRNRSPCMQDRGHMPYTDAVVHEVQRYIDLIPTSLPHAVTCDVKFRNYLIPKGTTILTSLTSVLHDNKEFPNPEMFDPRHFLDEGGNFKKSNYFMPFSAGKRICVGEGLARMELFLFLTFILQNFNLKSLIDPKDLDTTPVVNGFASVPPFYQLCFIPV

For the molecule `COC(=O)C1=C(C)N(Cc2ccccc2)C2=C3C(=O)N(c4ccccc4)C(=O)C3[C@@](O)(C(=O)OC)C(=O)N2C1c1ccccc1` (some centres undefined), the Potency result in assay [1], in assay [2] and in assay [3] was “inactive” throughout.

Consider `COC(=O)[C@@H]1CC[C@H](C)[C@@H](c2ccc(C)cc2)N1C(=O)c1ccc(/C=N\OC[C@@H](O)[C@H]2O[C@H]3OC(C)(C)O[C@H]3[C@@H]2O)cc1`, for which the Potency in assay [1] is 2.51 µM (active); in assay [3], 631 nM (active). Besides, the activity change, positive = activation in assay [4] is -58.3% [at 11.4 µM] (inactive).

On to `CCCCc1nc2c(c3c1CC(C)OC3)CN(CCOc1ccccc1)CC2` (centres undefined), for which the Potency entry in assay [1] and in assay [3] was “inactive” in each case. Besides, the activity change, positive = activation in assay [4] was -59.6% [at 11.4 µM] (inactive).

With `CCCCCCCC#Cc1ccccc1/C=N/S(=O)C(C)(C)C` (centres undefined), the Potency result in assay [1], in assay [2] and in assay [3] was “inactive” each time. Besides, the activity change, positive = activation in assay [4] is -47.5% [at 11.4 µM] (inactive).

`CCC(=O)[C@]12O[C@@]3(C4C(=O)OCCC41)N(CC)C(C)=C(C(=O)OC)C(c1ccccc1)N3C2=O` (some centres undefined): the Potency result in assay [1], in assay [2] and in assay [3] was “inactive” throughout. In assay [4], the activity change, positive = activation is -34.2% [at 11.4 µM] (inactive).

Consider `COC(=O)[C@@H]1CC[C@H](C)[C@@H](c2ccc(C)cc2)N1C(=O)c1ccc(/C=N\OC[C@@H](O)COCc2ccco2)cc1`, for which, in assay [1], the Potency is 3.98 µM (active). Also, the activity change, positive = activation in assay [4] is -58.1% [at 11.4 µM] (inactive). Moreover, in assay [5], the activation is 9.82% (inactive).

As to `C(#CC1C=CC2OC(c3ccccc3)OCC2O1)c1ccccc1` (centres undefined), the Potency result in assay [1], in assay [2] and in assay [3] was “inactive” in each case. In addition, the activity change, positive = activation in assay [4] is -40.5% [at 11.4 µM] (inactive).

Turning to `O=C1CCC[C@@H](C(C(=O)OCc2ccccc2)C(=O)OCc2ccccc2)C1`, in assay [1], the Potency was 3.16 µM (active). Besides, the activity change, positive = activation in assay [4] was -39.2% [at 11.4 µM] (inactive). Moreover, in assay [5], the activation is -22.4% (inactive).

On to `C=C(C)C(O)/C=C/C=C/c1ccccc1` (centres undefined), for which the Potency result in assay [1], in assay [2] and in assay [3] was “inactive” in each case. The activity change, positive = activation in assay [4] is -32.8% [at 11.4 µM] (inactive).

In the case of `C=CCOC(=O)C(C(=O)CC)C(NC(=O)OC)c1ccc(F)cc1` (centres undefined), the Potency entry in assay [1], in assay [2] and in assay [3] was “inactive” in each case. Further, in assay [4], the activity change, positive = activation was -52.3% [at 11.4 µM] (inactive).

Turning to `CC12C=C(/C=C/c3ccccc3)C(C)(C1)C(c1ccccc1)CC2=O` (centres undefined), the Potency result in assay [1] is “inactive”. Further, the activity change, positive = activation in assay [4] is -52.8% [at 11.4 µM] (inactive). In addition, the Potency in assay [3] was 794 nM (active).

Take `C=CCOC(=O)C(C(C)=O)C(NC(=O)OC)c1ccc2ccccc2c1` (centres undefined): the Potency result in assay [1] and in assay [2] was “inactive” throughout. Moreover, the activity change, positive = activation in assay [4] was -46.5% [at 11.4 µM] (inactive). In assay [3], the Potency was 126 nM (active).

On to `CC1CCC2C(=O)OC(Cc3ccccc3)CN2C1c1ccc(Br)cc1` (centres undefined), for which the Potency result in assay [1] and in assay [2] was “inactive” each time. In assay [3], the Potency is 316 nM (active) and 3.16 µM (active).

Take `C=C(C)C(O)/C=C/CCCCCCC` (centres undefined): the Potency result in assay [1], in assay [2] and in assay [3] was “inactive” each time.

With `C[C@@H](c1ccccc1)N1C(=O)[C@H]2[C@@H]3[C@H](O)[C@H](O)CC(=O)[C@H]3CC[C@H]2C1=O`, in assay [1], the Potency entry was “inactive”. Also, the activation in assay [5] was -2.53% (inactive) and -2.06% (inactive).

On to `COc1ccccc1/C=C/C1=CC2(C)CC1(C)C(c1ccccc1OC)CC2=O` (centres undefined), for which the Potency in assay [1] was 3.98 µM (active); in assay [3], 3160 nM (active). The Potency entry in assay [2] was “inactive”.

On to `CCCCCCC1=Cc2cc(OC)c(OC)cc2C(C(C(C)=O)C(=O)OC)O1` (centres undefined), for which the Potency entry in assay [1] and in assay [2] was “inactive” each time. In assay [4], the activity change, positive = activation is -57.6% [at 11.4 µM] (inactive). In addition, the Potency in assay [3] is 3160 nM (active).

Regarding `O=C1OC(C2=CCCCC2)=NC12CC2`, the Potency entry in assay [1], in assay [2] and in assay [3] was “inactive” throughout. Also, in assay [4], the activity change, positive = activation was -40.2% [at 11.4 µM] (inactive).

Take `CC(=O)Nc1ccc(C2C(C)CCC3C(=O)N4C(CCC(C)[C@@H]4c4ccc(NC(C)=O)cc4)C(=O)N32)cc1` (some centres undefined): the Potency entry in assay [1], in assay [2] and in assay [3] was “inactive” each time. In assay [4], the activity change, positive = activation was -34.4% [at 11.4 µM] (inactive).

With `COC(c1ccccc1)C(C)C(OC)C(C)C(OC)C(C)C(C)=O` (centres undefined), the Potency result in assay [1], in assay [2] and in assay [3] was “inactive” throughout. In addition, in assay [4], the activity change, positive = activation was -36.1% [at 11.4 µM] (inactive).
